Source: PubChem
Mcl-1 Bim block = disrupts Bim peptide binding to human Mcl-1. Bead-based flow cytometry, Bim peptide-Mcl-1 binding. Q07820. hit rate 0.1% among 190,000. inhibition, % at 10 µM; in the data active = inhibition above about 40%
NCF1 inh = blocks human p47phox regulatory protein of NADPH oxidases | P14598 | p47phox/p22phox peptide binding, fluorescence polarization, 2 h | inhibition, % at 24.7 µM | hit rate 0.53% among 220,000 | AID 1274;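 active = inhibition above about 30%, limit read from the data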
Mcl1 Noxa PPI = Mcl-1/Noxa interaction inhibition | Q07820 | TR-FRET Mcl-1/Noxa peptide binding, 2 h | inhibition, % at 21.7 µM | hit rate 1.5% among 220,000 | AID 1022;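 active = compounds that cut the protein-peptide binding signal by more than 50% relative to plate controls in a single-dose test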;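 also: His-tagged Mcl-1 with rhodamine Noxa BH3 peptide and terbium anti-His antibody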
14-3-3 Bad PPI = disrupts binding of bovine 14-3-3 zeta to phospho-Bad peptide. hit rate 0.71% among 220,000. TR-FRET 14-3-3zeta/Dy647-pBad peptide displacement, 1 h. P63103. inhibition, % at 21.7 µM;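 active = inhibition above about 70%, limit read from the data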
Target sequence (P63103 whole entry, looked up): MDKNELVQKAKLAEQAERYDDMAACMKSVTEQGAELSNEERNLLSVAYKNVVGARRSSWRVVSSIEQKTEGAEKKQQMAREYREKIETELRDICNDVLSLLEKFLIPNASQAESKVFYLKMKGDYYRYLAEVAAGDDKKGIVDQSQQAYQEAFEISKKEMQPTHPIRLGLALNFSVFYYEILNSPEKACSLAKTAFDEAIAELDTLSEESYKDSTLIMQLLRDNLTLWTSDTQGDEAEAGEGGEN
Calpain2 inh = calpain II (pig) inhibition; purified calpain II, fluorogenic peptide substrate, 30 min; inhibition, % at 16 µM; hit rate 0.37% among 220,000;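 active = inhibition above about 50%, limit read from the data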
Mcl1-Bid inh = disrupts binding of human Mcl-1 to Bid peptide; Q07820; TR-FRET Mcl-1/Bid-Dy647 peptide binding, 1536-well; inhibition, % at 21.7 µM; hit rate 0.97% among 220,000; AID 1021;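 active = compounds that cut the binding signal by more than half at the single screening dose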;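 also: His-tagged Mcl-1 with europium anti-His antibody binding Bid BH3 peptide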
Large screens that a line does not name were inactive; [ ] = another dose, or the depositor's remark. This is a sample that favours compounds with a hit; in the whole collection about 3.4% have one here.

COc1cccc(C2NC(=O)NC(C)=C2C(=O)Nc2ccc(C)cc2)c1OC (stereo unspecified)	none
CN(C)S(=O)(=O)c1ccc(Cl)c(NC(=O)COC(=O)C2CSC3(C)CCC(=O)N23)c1 (stereo unspecified)	none
COC(=O)/C=C1\OC(c2ccccc2)=CC1=O	Mcl1 Noxa PPI 66
COc1ccc(-c2nc(-c3ccc(Br)o3)no2)cc1OC	Mcl1-Bid inh 56
COc1ccccc1N1CCN(CCCCOc2cccc3ccccc23)CC1	none
CNc1nc(-c2ccccc2)[n+](-c2ccc(C)cc2)s1	NCF1 inh 93.8
CN(C)/C=N/c1c(C#N)cnn1-c1ccc(C(F)(F)F)cn1	NCF1 inh 155
O=C(CCC1CCCCC1)Nc1ccccc1C(=O)N1CCOCC1	none
Cc1ccc(-n2nnnc2SCC(=O)Nc2cccc(NC(=O)c3ccco3)c2)cc1C	Mcl1-Bid inh 63
CN(C)c1ccc(NC(=O)c2sc(SCC(=O)Nc3nccs3)nc2N)cc1	Mcl1 Noxa PPI 66
CCC(c1nnnn1Cc1cccs1)N1CCN(C2CCCC2)CC1 (stereo unspecified)	Mcl1-Bid inh 54
CCCCn1c(SCC(=O)Nc2cc(C(F)(F)F)ccc2Cl)nnc1C(CC)N(C)C (stereo unspecified)	none
O=c1cc(-c2ccc(O)c(O)c2)oc2cc(O)cc(O)c12	Mcl1 Noxa PPI 66.2 (no result: Mcl-1 Bim block)
CCSc1ncc(Cl)c(C(=O)Nc2sc3c(c2C(=O)NCc2cccnc2)CCCC3)n1	Mcl-1 Bim block 44, Mcl1-Bid inh 59
NNC(=S)Nc1ccc(S(=O)(=O)N2CCOCC2)cc1	none (no result: Mcl-1 Bim block)
O=C1c2ccc3c4c(ccc(c24)C(=O)N1CCCCO)C(=O)N(CCCCO)C3=O	NCF1 inh 62, 14-3-3 Bad PPI 96
O=C(Nc1cccc([N+](=O)[O-])c1)c1cccc(C(=O)Nc2cccc([N+](=O)[O-])c2)c1	NCF1 inh 40.8, Mcl1 Noxa PPI 61.5, Calpain2 inh 55.8, Mcl1-Bid inh 52.9 (no result: Mcl-1 Bim block)
Cn1c2ccccc2c2cnn(CC(=O)Nc3ccccc3Br)c(=O)c21	14-3-3 Bad PPI 73.6 (no result: Mcl-1 Bim block)
COc1ccc(S(=O)(=O)N2CCN(C(=O)NC3CCCCC3)CC2)cc1OC	Mcl1 Noxa PPI 56
CCN(CC)C(=O)CC(c1ccc(OC)cc1)c1c(OC)cc(OC)c2ccc(=O)oc12 (stereo unspecified)	none (no result: Mcl-1 Bim block)
CCn1c(COc2ccc3c(c2)CCCC3)nnc1SCC(=O)Nc1ccc(C(=O)OC)cc1	none
CCSc1cnn(-c2ccccc2)c(=O)c1SCC	none
CN(C(=O)c1cccs1)c1ccc(OCC(=O)N2CCC(C(N)=O)CC2)cc1	none
O=C(Nc1ccc2c(c1)S(=O)(=O)N=C1CCCCCN12)c1ccccc1Cl	none
CC(=O)c1nnn(-c2ccc([N+](=O)[O-])cc2C)c1C	none
CCCN1C=CC(=C/C=C(\C#N)C(=O)OCC)C=C1	none
O=c1[nH]c(Nc2ccc3c(c2)OCCO3)nnc1Cc1ccccc1	none
CN(C)c1cccc(NC(=O)C2(C)CC2(Cl)Cl)c1 (stereo unspecified)	Mcl-1 Bim block 84.0
Cc1ccc(C[n+]2cccc(-c3ccccc3)c2)c(C)c1	none
CC(CSc1nnnn1-c1ccccc1)Cn1c(N2CCN(C)CC2)nc2c1c(=O)[nH]c(=O)n2C (stereo unspecified)	Mcl1 Noxa PPI 52
O=C1ON=C(c2ccccc2)/C1=C/c1cccnc1	none
COc1ccc(/C=N/NS(=O)(=O)c2ccccc2)cc1OC(=O)c1ccc(C)cc1	Mcl1-Bid inh 86
CCC(C)NC(=O)Cn1c(-c2ccccc2)cc(C(C)=O)c1C (stereo unspecified)	none
CC(=O)Nc1ccc(S(=O)(=O)NCC(CCC(=O)O)C(F)(F)F)cc1 (stereo unspecified)	Mcl1 Noxa PPI 60
COc1ccc(CCNC(N)=S)cc1OC	none
CCN(CC)C(=O)CSc1nc2sc3c(c2c(=O)n1-c1ccc(C)cc1)CC(C)(C)SC3	none
CCN(CC)c1ccc(CNc2nc3ccccc3n2C)cc1	Mcl1-Bid inh 96.8 (no result: Mcl-1 Bim block)
O=C(CC1Sc2ccccc2NC1=O)OCc1cc(=O)oc2cc(O)ccc12 (stereo unspecified)	Mcl1 Noxa PPI 95.0
COc1ccccc1NC(=O)CSc1ccc2nnc(-c3ccc(C)cc3)n2n1	NCF1 inh 35.1
CC(C)c1onc(C(=O)NC2CCCC2)c1[N+](=O)[O-]	none
CCN1CCN(c2cc(SC(C)C)nc(-c3ccc(OC)cc3)n2)CC1	14-3-3 Bad PPI 71.1[fluorescence artefact?]
O=C(NCc1nc(-c2ccc(C(F)(F)F)cc2)no1)Nc1ccc(OC(F)(F)F)cc1	none (no result: Mcl-1 Bim block)
COC(=O)Cc1csc(Nc2ccc(F)c(Cl)c2)n1	none
O=C(O)c1cccc(Cn2c(Cl)c(/C=N/NC(=O)c3cc4ccccc4cc3O)sc2=O)c1	Mcl1 Noxa PPI 87.5, Calpain2 inh 59.4 (no result: Mcl-1 Bim block)
CCCS(=O)(=O)N1CCN(CC2CC=CCC2)CC1 (stereo unspecified)	14-3-3 Bad PPI 73
